# Dicer processing = inhibitors of Dicer pre-microRNA processing, primary screen, biochemical, cat-ELCCA, chemiluminescence | AID 1347074, 2019 | cat-ELCCA pre-miR-21 Dicer processing; active compounds read high | actives 6% (n = 47,000) | z-score at 25 µM; in the data active = z-score above about 3, passing the limit was not always enough;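 note: plate controls were vehicle for no effect and no enzyme for full effect; higher signal means more uncleaved substrate so more Dicer inhibition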
# The depositor's hits bear a star; ! = not confirmed by another sample. The sample as a whole holds a higher share of hits than the screen did.
SMILES,Dicer processing
Clc1ccc(C2=NN3C(C2)c2ccccc2OC3c2ccncc2)cc1 (configuration not stated),6*
Cc1nc2c(C)cccc2c2c1CCN2c1ccccc1F,3.2*
CCCCCc1ccc(-c2nc(SCC(=O)c3ccccc3)n[nH]2)cc1,5.7
CCOC(=O)c1cnc(-c2cccs2)nc1Nc1ccccc1,1.8
COc1ccc(N=C2C(=O)Nc3ccc(Br)cc32)cc1,-3.6
S=c1[nH]nc(-c2ccc(Cl)cc2)o1,-0.97
Cc1ccc(S(=O)(=O)N/N=C/c2ccccc2Cl)cc1,-0.53
CC1(C)CN=C(N(C(=O)Nc2ccccc2)c2ccc(Cl)cc2)S1,0.85
COCCCN1CN=C(NS(=O)(=O)c2ccc(C)cc2)NC1,-2.5
c1ccc(-c2nn3c(-c4ccccc4)nnc3c3ccccc23)cc1,4.5*
Cc1ccc(S(=O)(=O)NNC(=S)Nc2ccccc2)cc1,0.06
CSC(=CC(=O)c1ccc(Cl)cc1)SC,-0.68
Cc1ccccc1NC(=S)N1CC(C)OC(C)C1 (configuration not stated),-1.1
Cc1ccc(OCC(O)NNC(=O)OC(C)(C)C)cc1C (configuration not stated),-0.1
Cc1nc2ccc([N+](=O)[O-])cc2nc1C,-0.66
Cc1cc(C)n2c(SCC(=O)O)nnc2n1,-0.62
C(=N\Nc1ncc(-c2ccc3c(c2)OCCCO3)s1)/c1cccs1,0.37
Cc1oc2ccc(NS(=O)(=O)c3ccc(Cl)cc3)cc2c1C(=O)OC(C)C,1.7
CCCCc1c(C)c(C#N)c2nc3ccccc3n2c1-n1ccnc1C,8.3*
O=C(O)c1ccc2c3c([nH]nc13)-c1ccccc1C2=O,-1.4
CC(C)C(CO)NC(=O)Oc1ccccc1 (configuration not stated),0.59
Cc1ccc(C(=O)CC2(O)C(=O)N(Cc3ccccc3)c3ccc(Br)cc32)s1 (configuration not stated),3.6*
COc1ccc2c(=O)c(Oc3ccccc3Br)coc2c1,4.7*
COc1ccc(-c2noc(-c3ccc(F)cc3)n2)cc1,0.55
Fc1ccc(C2=NN(c3ccccc3)C(c3ccc(F)cc3)C2)cc1 (configuration not stated),2.4
SMILES,Dicer processing
COC(=O)c1ccc(Oc2nc(N(C)C)nc(N(C)C)n2)cc1,-0.06
CC1=C(C(=O)OC(C)C)C(c2ccc(O)cc2)C2=C(CC(c3ccccc3)CC2=O)N1 (configuration not stated),0.73
CCn1ncc(CNC(=O)c2cnn3c(C(F)F)cc(-c4ccc(C)cc4)nc23)c1C,0.29
CC(=O)Oc1ccc2oc(C)c(C(=O)OC(C)C)c2c1,0.44
CC(=O)Nc1cc(C)c(Br)cc1[N+](=O)[O-],0.37
CC(C)Cn1c(NCCN(C)C)nc2c1c(=O)[nH]c(=O)n2C,4.3*
C=CCn1c(SCC(=O)OCC)nc2c(c1=O)C1(CCCC1)Cc1ccccc1-2,0.86
COC(=O)C(C)N(C#N)c1nc(C)cc(C)n1 (configuration not stated),6*
OCCN(CCO)c1cccc(Cl)c1,0.56
CSc1nc(C)nc(Nc2cccc(C(F)(F)F)c2)c1C#N,-1.1
CCOc1ccc(C2C(C(=O)c3cc4ccccc4o3)=C(O)C(=O)N2CCN(C)C)cc1 (configuration not stated),0.65
CCOC(=O)c1c(N=Cc2ccccc2Cl)n[nH]c1C,-2.5
O=S(=O)(NC1CCN(Cc2ccccc2)CC1)c1cc(Cl)c(Cl)cc1Cl,-1.3
CCCCCOC(=O)Cn1nnc2sc3c(c2c1=O)CCC(C)C3 (configuration not stated),3.5*
CC(O)[C@H](NC(=O)OC(C)(C)C)C(=O)O (some centres not stated),-0.68
O=C(O)c1ccc2nc3ccccc3nc2c1,-1.9
COc1ccc(N2C(=O)CC(Sc3nc(CC(C)C)ccc3C#N)C2=O)cc1 (configuration not stated),1.2
CSC1=NC=C(C#N)C2=NC(C)(c3ccc(Cl)c(Cl)c3)NN12 (configuration not stated),-0.18
O=C1NC(=O)/C(=C/c2ccc(OS(=O)(=O)c3cc(Cl)cc(Cl)c3)cc2)N1,-0.17
O=C(OCC1CC1)c1cnc(Sc2ccccn2)nc1C(F)(F)F,-1.6
Cc1ccc(C(=O)CC2(O)C(=O)Nc3ccc(C)cc32)c(C)c1 (configuration not stated),-0.09
CCOC(=O)c1c[nH]c2c(-c3ccccc3)c(C(F)(F)F)sc2c1=O,0.13
COc1cccc(C2C(C#N)=C3N=C(N)c4ccccc4N3C3=C2C(=O)CCC3)c1OC (configuration not stated),-2.4
COC(=O)C1=C(NC(=O)NC(=O)N(c2ccccc2)S(C)(=O)=O)CCS1,-0.12
Cc1cc(C)c2c(N)c(C(=O)O)sc2n1,6.9
SMILES,Dicer processing
Cc1cc2nc(-c3cccc(N)c3)oc2cc1C,0.66
CCOc1ccc(C)cc1S(=O)(=O)Nc1ccc(Cl)cn1,4.6*
Cc1ccc(N2C(=O)C3CCC(C)CC3C2=O)cc1 (configuration not stated),0.19
CC1(C)CC(=O)C2=C(C1)N1C(=C(C#N)C2c2ccccc2F)N=C(N)c2ccccc21 (configuration not stated),3.2*
COc1ccccc1NC(=O)Nc1nc(-c2ccc(F)c(F)c2)cs1,-3.1
Cc1cc(Cl)ccc1NNC(N)=S,1.4
CCOc1ccc(-c2nc(-c3ccc(C)cc3)no2)cc1OCC,1.8
Cc1nnc(Nc2cccc(Cl)c2)[nH]c1=O,6.7
COc1ccc(/C(C#N)=C/c2cn[nH]c2)cc1,-0.82
CN1CN=C(SCc2ccc(Cl)cc2)NC1,0.6
CCN1C(=O)C(O)(CC(=O)c2ccncc2)c2ccccc21 (configuration not stated),1.9
Cc1nc2ccccc2c2c1C(=O)N(c1cccc(C(=O)OCC(=O)C(C)(C)C)c1)C2=O,-1.5
CCN(CC)c1ncnc2c1[nH]c1ccccc12,1.9
CCCN1C(=O)C2(/C(=C(/O)c3ccccc3)C(=O)C(=O)N2CCCOC)c2ccccc21 (configuration not stated),5*
Cc1ccc(C2OC3(C(=O)c4ccccc4C3=O)C3C(=O)N(Cc4ccccc4)C(=O)C23)cc1 (configuration not stated),-1.4
Nc1nc(Nc2ccc(Cl)cc2)n[nH]1,5.4*
N#CC1=C(SCC(N)=O)NC(=O)CC1c1ccc(F)cc1 (configuration not stated),0.81
O=C(Nc1ccc(F)cc1F)Nc1cn(-c2ccccc2)nc1-c1ccccc1,-0.92
Nc1nc2ccccc2n1Cc1ccccc1,-0.02
CCCNC(=O)Cn1cnc2c1c(=O)n(C)c(=O)n2C,-0.92
Cc1c(Cc2ccccc2)c(-n2ccnc2)n2c(nc3ccccc32)c1C#N,1.7
Cn1c(=O)cc(Nc2ccc(Cl)cc2)c2c(=O)n(-c3ccccc3)c(=O)n(-c3ccccc3)c21,1.1
Cc1ccc([N+](=O)[O-])c(NC(=O)c2ccc(Cl)cc2)c1C,-1.7
COC(=O)c1c(C)[nH]c(C)c1-c1ccno1,-0.49
N#CC(C(=O)c1ccccc1Cl)=C1SCCCS1,-0.64
O=C1NCCN=C(c2ccccc2)c2ccccc21,0.36
CNCCNS(=O)(=O)c1ccc(N2C(=O)CC3(CCCC3)C2=O)c(Cl)c1,-0.67
COc1ccc(Oc2nc3c(c(=O)n(Cc4ccc(Br)cc4)c(=O)n3C)n2C)cc1,4.1*
COc1ccc(C2N=C(N)Nc3nc4ccccc4n32)cc1 (configuration not stated),-0.05
CCOc1ccc(/C(O)=C2\C(=O)C(=O)N(Cc3cccnc3)C2c2ccc(F)cc2)cc1 (configuration not stated),1.4
